# Test system: CSNK2A2
# Conditions: concentration: 1 μM, replicates: in singlicate; n = 1
# 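Also: KINOMEscan kinase panel screen.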
row,SMILES,%Inh [%]
1,COc1cc2ncn(-c3cc(OCC4CCCO4)c(C(N)=O)s3)c2cc1OC (centres unmarked) [GSK204607],9
2,C[C@@H]1CCCCN1c1cc(-c2ccc3c(N)n[nH]c3c2)nc(N)n1 [GSK2258759],76
3,COc1ccc(C2=C(Nc3cccc(C(=O)O)c3)C(=O)NC2=O)cc1 [SB-390765],10
4,CCCc1ccc(S(=O)(=O)NC2CCN(c3ccnc(Nc4ccc(F)cc4)n3)C2)cc1 (centres unmarked) [GSK1379715],0
5,O=C(Nc1ccccc1)Nc1cccc(Oc2ccc3nccn3n2)c1,0
6,Cn1ccc2ncnc(Oc3ccc(Nc4nc5ccccc5[nH]4)cc3)c21,0
7,Cc1cccc(-c2cc(Nc3ccncc3)c3ccccc3n2)n1 [GSK223675],2
8,Cc1ccc(NC(=O)Nc2cccc(Cl)c2)cc1-c1ccc(C(=O)Nc2ccncc2)cc1 [GSK1398468],0
9,COc1ccc(CNC(=O)NC2CCN(c3ccnc(Nc4cc(OC)c(OC)c(OC)c4)n3)C2)cc1 (centres unmarked) [GSK1379748],9
10,O=S(=O)(c1ccc(-c2ccnc3[nH]ccc23)cc1)N1CCCC1 [GSK846226],6
11,COc1ccccc1-c1ccc2c(NC(=O)C3CC3)n[nH]c2n1 [SB-711239],0
12,Cl.O=C(Nc1cccc(-c2nn3ncccc3c2-c2ccnc(Nc3cccnc3)n2)c1)c1c(F)cccc1F [GSK312879],0
13,O=C(Nc1n[nH]c2nc(-c3nccs3)c(Br)cc12)C1CCCC1 [SB-742609],0
14,COc1cc(Nc2nccc(N3CCC(NC(=O)Nc4cc(C)ccc4C)C3)n2)cc(OC)c1OC (centres unmarked) [GSK1379762],0
15,CC(=O)Nc1nc2cnc(Nc3cc(NC(=O)c4cccc(CCC#N)c4)ccc3C)nc2s1,9
16,Cc1cc(N2Cc3ccccc3C2)nc(Nc2ccc(S(=O)(=O)N3CCOCC3)cc2)n1.Cl [GSK1669917],7
17,Cc1cccc(-c2nc(C)cc(Nc3ccncc3)n2)n1 [GSK257997],22

row,SMILES,%Inh [%]
1,O=c1cc(N2CCOCC2)nc2n(Cc3cccc(Cl)c3Cl)ccn12 [GSK2286295],5
2,Cc1cc(-c2ccc3c(c2)CC[C@@H](N[C@@H](C)c2ccccc2)C3)cnc1N.Cl [GW412617],10
3,COc1ccccc1CNC(=O)c1cc(C(=O)c2ccccc2C)c[nH]1 [GSK364507],100
4,Cc1cccc(-c2nc(Nc3cccc(C(N)=O)c3)c3ccccc3n2)n1 [GW876019],19
5,Cc1csc(-c2nc(Nc3ccncc3)c3ccccc3n2)n1 [GW869640],26
6,CS(=O)(=O)c1ccc(-c2nc3n(c2-c2ccncc2)CCC3)cc1 [SKF-105942],9
7,Nc1ncnc2[nH]c(-c3ccccc3)nc12 [AH5015],100
8,Cc1cccc(-c2nc(Nc3ccncc3)c3ccccc3n2)n1 [GW855857],0
9,COC(=O)c1c(-c2ccccc2)c2cc(OC)ccc2c(=O)n1Cc1ccccc1,27
10,Cc1c(Cn2ccn3c(=O)cc(N4CCOCC4)nc23)cccc1C(F)(F)F [GSK2289044],3
11,COc1ccc(Nc2nccc(-c3cccc(NC(=O)c4cc5cc(F)ccc5[nH]4)c3)n2)cc1 [GSK1229782],27
12,O=C(O)COc1ncnc2cc(-c3ccc4[nH]ncc4c3)sc12,20
13,Cc1ccc(-c2cc(-c3c[nH]nc3-c3ccccn3)ccn2)cc1 [GW684088],0
14,Cc1c(O)cccc1Nc1ccnc2ccc(C(F)(F)F)cc12.Cl [GW466413],0
15,CS(=O)(=O)c1ccc(-c2c(-c3ncn[nH]3)sc(N3CCOCC3)c2C#N)cc1,24
16,Fc1cccc(COc2nnc(-c3ccc4c(c3)CCO4)o2)c1,60
17,COc1cc2ncnc(Nc3ccc4nc(-c5ccccc5)[nH]c4c3)c2cc1OC.Cl [GW282450],98.4

# Test system: T1, CTK
# T1 construct: gene MATK
# Conditions: concentration: 1 μM, replicates: in singlicate; n = 1
row,SMILES,%Inh [%]
1,COc1cc2ncn(-c3cc(OCC4CCCO4)c(C(N)=O)s3)c2cc1OC (centres unmarked) [GSK204607],0
2,C[C@@H]1CCCCN1c1cc(-c2ccc3c(N)n[nH]c3c2)nc(N)n1 [GSK2258759],0
3,COc1ccc(C2=C(Nc3cccc(C(=O)O)c3)C(=O)NC2=O)cc1 [SB-390765],43
4,CCCc1ccc(S(=O)(=O)NC2CCN(c3ccnc(Nc4ccc(F)cc4)n3)C2)cc1 (centres unmarked) [GSK1379715],0
5,O=C(Nc1ccccc1)Nc1cccc(Oc2ccc3nccn3n2)c1,0
6,Cn1ccc2ncnc(Oc3ccc(Nc4nc5ccccc5[nH]4)cc3)c21,0
7,Cc1cccc(-c2cc(Nc3ccncc3)c3ccccc3n2)n1 [GSK223675],0
8,Cc1ccc(NC(=O)Nc2cccc(Cl)c2)cc1-c1ccc(C(=O)Nc2ccncc2)cc1 [GSK1398468],0
9,COc1ccc(CNC(=O)NC2CCN(c3ccnc(Nc4cc(OC)c(OC)c(OC)c4)n3)C2)cc1 (centres unmarked) [GSK1379748],0
10,O=S(=O)(c1ccc(-c2ccnc3[nH]ccc23)cc1)N1CCCC1 [GSK846226],0
11,COc1ccccc1-c1ccc2c(NC(=O)C3CC3)n[nH]c2n1 [SB-711239],0
12,Cl.O=C(Nc1cccc(-c2nn3ncccc3c2-c2ccnc(Nc3cccnc3)n2)c1)c1c(F)cccc1F [GSK312879],25
13,O=C(Nc1n[nH]c2nc(-c3nccs3)c(Br)cc12)C1CCCC1 [SB-742609],0
14,COc1cc(Nc2nccc(N3CCC(NC(=O)Nc4cc(C)ccc4C)C3)n2)cc(OC)c1OC (centres unmarked) [GSK1379762],8
15,CC(=O)Nc1nc2cnc(Nc3cc(NC(=O)c4cccc(CCC#N)c4)ccc3C)nc2s1,0
16,Cc1cc(N2Cc3ccccc3C2)nc(Nc2ccc(S(=O)(=O)N3CCOCC3)cc2)n1.Cl [GSK1669917],0
17,Cc1cccc(-c2nc(C)cc(Nc3ccncc3)n2)n1 [GSK257997],0

row,SMILES,%Inh [%]
1,O=c1cc(N2CCOCC2)nc2n(Cc3cccc(Cl)c3Cl)ccn12 [GSK2286295],0
2,Cc1cc(-c2ccc3c(c2)CC[C@@H](N[C@@H](C)c2ccccc2)C3)cnc1N.Cl [GW412617],13
3,COc1ccccc1CNC(=O)c1cc(C(=O)c2ccccc2C)c[nH]1 [GSK364507],0
4,Cc1cccc(-c2nc(Nc3cccc(C(N)=O)c3)c3ccccc3n2)n1 [GW876019],13
5,Cc1csc(-c2nc(Nc3ccncc3)c3ccccc3n2)n1 [GW869640],36
6,CS(=O)(=O)c1ccc(-c2nc3n(c2-c2ccncc2)CCC3)cc1 [SKF-105942],0
7,Nc1ncnc2[nH]c(-c3ccccc3)nc12 [AH5015],5
8,Cc1cccc(-c2nc(Nc3ccncc3)c3ccccc3n2)n1 [GW855857],0
9,COC(=O)c1c(-c2ccccc2)c2cc(OC)ccc2c(=O)n1Cc1ccccc1,26
10,Cc1c(Cn2ccn3c(=O)cc(N4CCOCC4)nc23)cccc1C(F)(F)F [GSK2289044],0
11,COc1ccc(Nc2nccc(-c3cccc(NC(=O)c4cc5cc(F)ccc5[nH]4)c3)n2)cc1 [GSK1229782],0
12,O=C(O)COc1ncnc2cc(-c3ccc4[nH]ncc4c3)sc12,14
13,Cc1ccc(-c2cc(-c3c[nH]nc3-c3ccccn3)ccn2)cc1 [GW684088],0
14,Cc1c(O)cccc1Nc1ccnc2ccc(C(F)(F)F)cc12.Cl [GW466413],0
15,CS(=O)(=O)c1ccc(-c2c(-c3ncn[nH]3)sc(N3CCOCC3)c2C#N)cc1,26
16,Fc1cccc(COc2nnc(-c3ccc4c(c3)CCO4)o2)c1,0
17,COc1cc2ncnc(Nc3ccc4nc(-c5ccccc5)[nH]c4c3)c2cc1OC.Cl [GW282450],0

# From paper PMC5540273 (PLoS ONE, 2017)
